Measured values as given in PubChem BioAssay AID1029 (Sanford-Burnham Center for Chemical Genomics, 2008).
Out of some 110,000 compounds screened, about 80 (0.07%) were called active. The list comes from a sample in which actives are over-represented; it also holds similar structures and randomly drawn compounds. Unmarked numbers belong to inactive results.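 The calls were made as follows: active = inhibition above the mean of the plate negative controls plus 5 SD (cut at about 13% in these data); inactive = the rest.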

assay: blockers of IgG-bead uptake by macrophages – imaging, J774A.1 cells, IgG beads, primary screen (AID 1029); settings: J774A.1 macrophage IgG-bead phagocytosis, at 5 µM, active compounds read high;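 also: phagocytic index as fraction of beads internalized from green versus red external bead signal; plate controls were DMSO negative control for no effect and cytochalasin-D positive control for full effect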

In the case of CC(=O)c1c(C)n([O-])c2ccccc2[n+]1=O, the inhibition is reported as 79.2% (active).

Going from CC(=O)c1ccc2c(c1)c1ccccc1n2CC(C)C to CC(=O)Nc1ccc(/C(C)=N/NC(=O)CN(c2ccccc2Br)S(C)(=O)=O)cc1, the inhibition falls from 0.3% to -1.53%.

First: c1ccc(-c2cc3c(NCC4COc5ccccc5O4)ncnc3s2)cc1 (stereo unspecified)
Second: CCc1ccc(-c2cc(C(=O)NN3CCN(C)CC3)c3ccccc3n2)cc1
The inhibition of the first is lower: -5.69% for the first, -2.84% for the second.

Going from CCNS(=O)(=O)c1ccc(NC(=O)c2cncc(Br)c2)cc1 to COCCNC(=O)c1ccccc1NS(=O)(=O)c1ccc(C)c([N+](=O)[O-])c1, the inhibition rises from -7.43% to -2.99%.

First: CCC1CCCCN1C(=S)Nc1ccc(C(C)=O)cc1 (stereo unspecified)
Second: Cc1ccc(NC(=O)CSCC(=O)NC2CCCCC2)cc1
The inhibition of the first is lower: -9.4% for the first, 6.8% for the second.

Compared with O=C(/C=C/c1cccc([N+](=O)[O-])c1)NCCSCc1ccco1, Cc1ccnc(NC(=O)Cn2ccc([N+](=O)[O-])n2)c1 is lower in inhibition: 6.74% for the first, -6.53% for the second.

First: COC(=O)c1c(NC(=O)CN2CCN(S(=O)(=O)c3ccccc3[N+](=O)[O-])CC2)sc2c1CCC(C)C2 (stereo unspecified)
Second: CCC1CCc2c(sc(NC(C)=O)c2C#N)C1 (stereo unspecified)
The inhibition of the first is higher: -4.89% for the first, -7.48% for the second.

Going from Cc1ccc(CN2C(=O)N/C(=C/c3cc(C)n(-c4ccccn4)c3C)C2=O)cc1 to COc1ccc(N2C(=O)C(O)C2c2ccc(C)cc2)cc1 (stereo unspecified), the inhibition rises from -12.6% to -1.93%.

Going from COc1ccc(NC(=S)NC2CCS(=O)(=O)C2)cc1 (stereo unspecified) to O=C(NNC(=S)NCc1ccccc1)c1ccc(OC(F)F)cc1, the inhibition falls from -3.06% to -3.86%.

Going from O=C(Nc1ccccc1)/C(=C/c1ccc([N+](=O)[O-])cc1)NC(=O)c1ccccc1 to CC(CC(=O)N1CCN(c2ccccc2)CC1)c1ccccc1 (stereo unspecified), the inhibition rises from -6.22% to -3.13%.

Going from Cc1ccccc1OCC(=O)Nc1nc(C)c(C(=O)N(C)C)s1 to Cc1ccc(C)c(NC(=O)CCC(=O)NNC(=O)c2cccs2)c1, the inhibition rises from -2.14% to 1.58%.

Going from CCn1ncc(CNC(=O)C2(C)CC2(Br)Br)c1C (stereo unspecified) to COCCNc1nc(N)c([N+](=O)[O-])c(NCCO)n1, the inhibition falls from -2.71% to -3.97%.

Going from O=C(/C=C\c1cn(-c2ccccc2)nc1-c1cccs1)N1CCOCC1 to COc1ccc(/C(C)=N/NC(=O)CCC(=O)Nc2ccc(Cl)cc2Cl)c(OC)c1, the inhibition rises from -5.61% to 0.09%.

COc1cc2c(cc1OC)C(Nc1ccc(S(N)(=O)=O)cc1)=NC(C)(C)C2 gave an inhibition of -2.77%.
